Results published in PubChem BioAssay (NCATS).
Records with an inconclusive call do not appear. Calls of active or inactive are those of the source. Calls come from the whole dose curve; as a rule, active = well fitted curve in the direction sought with a large enough effect; inconclusive = small, poorly fitted or top-dose-only effect, or another doubt; inactive = no such curve, though single readings can be large; an effect the other way counts as inactive or inconclusive.

Assays:
[1] = molecular target: Lysine-specific demethylase 5B (Homo sapiens) (UniProt Q9UGL1); test: Optimization screen for KDM5B Histone Demethylases FDH coupled qHTS against the LOPAC library (AID 1347166); note: 0% is about no effect
How it was run: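 KDM5BDeltaAP (200nM final) in 50mM HEPES pH 7.5, 0.01% Tween-20 was preincubated with compound for 10 min at room temperature. A substrate mix of 12.5uM H3K4Me3, 25uM a-ketoglutarate, ascorbate, Fe2+, NAD+ and formaldehyde dehydrogenase was then added. NADH fluorescence (340/450 nm) was read initially and after 30 min.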

[2] = qHTS to identify inhibitors of the type 1 interferon - major histocompatibility complex class I in skeletal muscle: primary screen against the NCATS LOPAC collection (AID 1347405);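 note: lytic HiBiT luminescence reporting HLA-B protein level; % is set by controls: 0 for no effect and ±100 for the full control effect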
How it was run: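 First, engineered myoblasts carrying HLA-B-HiBiT were seeded in medium lacking dexamethasone with 4 ng/ml IFN-beta. After 1 hr, compounds were pinned in (top 46 uM final, 7 points). After 24 hrs at 37 C, luminescence was measured following 10 min lysis.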

[3] = qHTS to identify inhibitors of the type 1 interferon - major histocompatibility complex class I in skeletal muscle: primary screen against the NCATS Pharmaceutical Collection (AID 1347407);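 note: luminescence of HiBiT knocked into endogenous HLA-B as interferon-induced MHC class I level; % is set by controls: 0 for no effect and ±100 for the full control effect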
How it was run: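 Immortalized human myoblasts (C25cl48) with HiBiT knocked into endogenous HLA-B*08:01 were stimulated with 4 ng/ml IFN-beta and treated with compounds (8-point, 1:5, top 46 uM final) for 24 h at 37 C; HiBiT lytic luminescence read.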

[4] = qHTS for inhibitors of adenylyl cyclases using a fission yeast platform: a pilot screen against the NCATS LOPAC library (AID 1347410);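 note: plate controls were DMSO vehicle for no effect and DPI positive control for full effect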
How it was run: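 S. pombe CHP2027 (AC9-GNAS-PDE4D2) carrying a PKA-repressed fbp1-GFP reporter was exposed to LOPAC compounds (final up to 57 µM) for 18 h at 30C in the dark, in EMM with histidine, lysine and uracil; GFP gain-of-signal read by laser scanning cytometry.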

[5] = molecular target: Protein phosphatase 1D (Homo sapiens) (UniProt O15297); test: RapidFire Mass Spectrometry qHTS Assay for Modulators of WT P53-Induced Phosphatase 1 (WIP1) (AID 1347424);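 note: amount of dephosphorylated VEPPL-S-QETFS peptide product formed by WIP1; series mostly up to about 63 µM; plate controls were DMSO wells for no effect and GSK830371 inhibitor control at 10 µM for full effect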
How it was run: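 RapidFire mass spectrometry measured dephosphorylated peptide after 5 min room-temperature reaction of 2 uM VEPPL-pS-QETFS with 10 nM WIP1 (50 mM Tris-HCl pH 7.5, 30 mM MgCl2, 0.1 mM EGTA, BSA), following 1 hr compound preincubation; 1 uM isotope-labelled product standard.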

[6] = molecular target: Protein phosphatase 1D (Homo sapiens) (UniProt O15297); test: Rhodamine-PBP qHTS Assay for Modulators of WT P53-Induced Phosphatase 1 (WIP1) (AID 1347425); note: % of control where 0% means no effect
How it was run: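 5 nM WIP1 + 10 uM Rh-PBP, 50 mM Tris pH 7.5, 30 mM MgCl2, 1 mM TCEP, 0.1 mM EGTA, BSA; cpds pinned, 1 hr RT; + 10 uM phosphopeptide; fluorescence 1-min reads x 11 min; delta = f1 - f0.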

[7] = Validation qHTS assay for inhibitors of Activation Induced Cytidine Deaminase (AID): UDG Counterscreen signal (AID 1347427); note: 0% is about no effect
How it was run: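 Fluorescence at 560 nm excitation, 665 nm emission reports UDG signal after 250 mM NaOH (2x) addition and 30 min. Enzymes (AID 1 uM, UDG 2 U/mL, at 4/3x) preincubated 10 min with compound, then 4 h with 4x 250 nM DJC20/DJC23 substrate at room temperature.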

[8] = molecular target: Single-stranded DNA cytosine deaminase (Homo sapiens) (UniProt Q9GZX7); test: Validation qHTS assay for inhibitors of Activation Induced Cytidine Deaminase (AID): AID signal (AID 1347429); note: % is set by controls: 0 for no effect and ±100 for the full control effect
How it was run: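 Steps: dispense AID with UDG; pin-transfer compound up to 114 uM final; add DJC20/DJC23 substrate and hold 4 hr at room temperature; add NaOH, hold 30 min; read FRET signal (540/590 nm).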

[9] = Primary qHTS for inhibitors of La Crosse Virus (LACV) - induced cell death in SH-SY5Y cells (AID 1508616);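 note: top concentration of the series differs between compounds; 0% = infected DMSO wells and 100% = uninfected DMSO wells; higher means more rescue of cells from virus-induced death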
How it was run: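 SH-SY5Y, 6000 cells/well; cpd via pin tool in DMSO; LACV 0.01 MOI; 6 d 37C 5% CO2; ATPLite, 5 min RT; luminescence normalized to ±virus DMSO controls.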

[10] = molecular target: Calcium and integrin-binding protein 1 (Homo sapiens) (UniProt Q99828); test: Validation qHTS for Identification of Calcium Integrin Binding protein 1 (CIB1) Competitor (AID 1508618); note: % is set by controls: 0 for no effect and ±100 for the full control effect
How it was run: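 Displacement of FITC-alphaIIb peptide (100 nM) from CIB1-GST (1 uM) is monitored by polarization in quantitative HTS format; buffer carries 5 mM CaCl2 and 125 mM NaCl at pH 7.4, incubations are at room temperature.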

[11] = molecular target: Calcium and integrin-binding protein 1 (Homo sapiens) (UniProt Q99828); test: Primary qHTS for Identification of Calcium Integrin Binding Protein 1 (CIB1) Competitor (AID 1508620)
How it was run: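 CIB1-GST (1 uM final) and compound incubated 15 min at room temperature before adding FITC-alphaIIb peptide tracer (100 nM final). Competition for binding read by fluorescence polarization (ex 480, em 540) after another 15 min at room temperature.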

[12] = Counterscreen qHTS for small molecule stabilizers of the endoplasmic reticulum resident proteome: GLuc-NoTag assay (AID 1508627);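 note: series mostly up to about 76 µM; 0% = thapsigargin alone and -100% = DMSO vehicle control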
How it was run: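 Counterscreen line: SH-SY5Y-GLuc-NoTag cells, treated with compound 19 hr before a 4 hr, 100 nM thapsigargin calcium depletion. Secreted Gaussia luciferase in the medium was measured by luminescence after coelenterazine was added (0.07x final), with cells unlysed.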

[13] = Confirmatory qHTS for small molecule stabilizers of the endoplasmic reticulum resident proteome: Secreted ER Calcium Modulated Protein (SERCaMP) assay (AID 1508628); note: series mostly up to about 76 µM; % is set by controls: 0 for no effect and ±100 for the full control effect; nearly all actives have a fitted effect of over 40% in size
How it was run: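 Reporter secretion upon ER calcium depletion (100 nM thapsigargin, 4 h, 37C) is measured as medium luminescence with coelenterazine, after 16 h compound pretreatment of SH-SY5Y-GLuc-SERCaMP cells; primary at three concentrations up to 38.3 uM, follow-up at 11 (up to 76.6 uM).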

[14] = Cell Viability qHTS for small molecule stabilizers of the endoplasmic reticulum resident proteome (AID 1508629); conditions: cell viability counter-screen, 100 nM thapsigargin for final 4 h
[15] = qHTS to identify inhibitors of the type 1 interferon - major histocompatibility complex class I in skeletal muscle: primary screen against the NCATS Mechanism Interrogation Plate v5.0 (MIPE) Libary (AID 1347411);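 note: plate controls were vehicle for no effect and reference inhibitor for full effect; nearly all actives have a fitted effect of over 65% in size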
How it was run: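 Seed engineered human myoblasts (HLA-B HiBit) in medium without dexamethasone containing 4 ng/ml IFN-beta; after 1 hr add compound titrations (top 46 uM final). Incubate 24 hrs at 37 C, lyse 10 min with HiBiT reagent, read luminescence.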

Sequence of Calcium and integrin-binding protein 1 (Homo sapiens) (Q99828 whole entry, looked up): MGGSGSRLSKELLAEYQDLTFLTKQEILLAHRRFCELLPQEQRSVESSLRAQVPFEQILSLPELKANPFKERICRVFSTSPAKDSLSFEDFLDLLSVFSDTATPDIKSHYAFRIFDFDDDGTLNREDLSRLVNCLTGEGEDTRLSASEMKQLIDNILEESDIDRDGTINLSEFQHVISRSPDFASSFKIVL
Sequence of Single-stranded DNA cytosine deaminase (Homo sapiens) (Q9GZX7 whole entry, looked up): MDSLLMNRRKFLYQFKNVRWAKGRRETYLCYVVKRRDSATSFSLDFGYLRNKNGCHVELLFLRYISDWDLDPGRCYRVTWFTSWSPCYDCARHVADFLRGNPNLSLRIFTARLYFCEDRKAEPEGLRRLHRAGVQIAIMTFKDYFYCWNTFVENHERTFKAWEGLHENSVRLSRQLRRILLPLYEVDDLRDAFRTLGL
Sequence of Protein phosphatase 1D (Homo sapiens) (O15297 whole entry, looked up): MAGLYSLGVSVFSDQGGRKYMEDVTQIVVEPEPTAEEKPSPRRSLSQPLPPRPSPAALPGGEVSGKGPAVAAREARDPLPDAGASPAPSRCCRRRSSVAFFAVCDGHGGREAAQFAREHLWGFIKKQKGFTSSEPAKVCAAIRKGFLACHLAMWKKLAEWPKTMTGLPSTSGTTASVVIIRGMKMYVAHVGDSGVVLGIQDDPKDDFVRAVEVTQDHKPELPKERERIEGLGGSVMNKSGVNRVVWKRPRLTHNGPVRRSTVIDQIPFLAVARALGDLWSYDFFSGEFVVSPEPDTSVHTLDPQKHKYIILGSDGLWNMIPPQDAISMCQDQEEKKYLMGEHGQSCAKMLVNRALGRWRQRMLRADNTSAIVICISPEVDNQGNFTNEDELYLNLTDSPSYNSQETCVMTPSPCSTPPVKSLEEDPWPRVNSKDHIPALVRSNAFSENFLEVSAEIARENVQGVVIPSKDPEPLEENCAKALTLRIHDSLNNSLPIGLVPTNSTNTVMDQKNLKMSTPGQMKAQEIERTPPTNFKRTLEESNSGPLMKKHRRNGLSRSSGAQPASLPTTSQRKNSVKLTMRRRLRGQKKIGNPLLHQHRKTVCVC
Sequence of Lysine-specific demethylase 5B (Homo sapiens) (Q9UGL1 whole entry, looked up): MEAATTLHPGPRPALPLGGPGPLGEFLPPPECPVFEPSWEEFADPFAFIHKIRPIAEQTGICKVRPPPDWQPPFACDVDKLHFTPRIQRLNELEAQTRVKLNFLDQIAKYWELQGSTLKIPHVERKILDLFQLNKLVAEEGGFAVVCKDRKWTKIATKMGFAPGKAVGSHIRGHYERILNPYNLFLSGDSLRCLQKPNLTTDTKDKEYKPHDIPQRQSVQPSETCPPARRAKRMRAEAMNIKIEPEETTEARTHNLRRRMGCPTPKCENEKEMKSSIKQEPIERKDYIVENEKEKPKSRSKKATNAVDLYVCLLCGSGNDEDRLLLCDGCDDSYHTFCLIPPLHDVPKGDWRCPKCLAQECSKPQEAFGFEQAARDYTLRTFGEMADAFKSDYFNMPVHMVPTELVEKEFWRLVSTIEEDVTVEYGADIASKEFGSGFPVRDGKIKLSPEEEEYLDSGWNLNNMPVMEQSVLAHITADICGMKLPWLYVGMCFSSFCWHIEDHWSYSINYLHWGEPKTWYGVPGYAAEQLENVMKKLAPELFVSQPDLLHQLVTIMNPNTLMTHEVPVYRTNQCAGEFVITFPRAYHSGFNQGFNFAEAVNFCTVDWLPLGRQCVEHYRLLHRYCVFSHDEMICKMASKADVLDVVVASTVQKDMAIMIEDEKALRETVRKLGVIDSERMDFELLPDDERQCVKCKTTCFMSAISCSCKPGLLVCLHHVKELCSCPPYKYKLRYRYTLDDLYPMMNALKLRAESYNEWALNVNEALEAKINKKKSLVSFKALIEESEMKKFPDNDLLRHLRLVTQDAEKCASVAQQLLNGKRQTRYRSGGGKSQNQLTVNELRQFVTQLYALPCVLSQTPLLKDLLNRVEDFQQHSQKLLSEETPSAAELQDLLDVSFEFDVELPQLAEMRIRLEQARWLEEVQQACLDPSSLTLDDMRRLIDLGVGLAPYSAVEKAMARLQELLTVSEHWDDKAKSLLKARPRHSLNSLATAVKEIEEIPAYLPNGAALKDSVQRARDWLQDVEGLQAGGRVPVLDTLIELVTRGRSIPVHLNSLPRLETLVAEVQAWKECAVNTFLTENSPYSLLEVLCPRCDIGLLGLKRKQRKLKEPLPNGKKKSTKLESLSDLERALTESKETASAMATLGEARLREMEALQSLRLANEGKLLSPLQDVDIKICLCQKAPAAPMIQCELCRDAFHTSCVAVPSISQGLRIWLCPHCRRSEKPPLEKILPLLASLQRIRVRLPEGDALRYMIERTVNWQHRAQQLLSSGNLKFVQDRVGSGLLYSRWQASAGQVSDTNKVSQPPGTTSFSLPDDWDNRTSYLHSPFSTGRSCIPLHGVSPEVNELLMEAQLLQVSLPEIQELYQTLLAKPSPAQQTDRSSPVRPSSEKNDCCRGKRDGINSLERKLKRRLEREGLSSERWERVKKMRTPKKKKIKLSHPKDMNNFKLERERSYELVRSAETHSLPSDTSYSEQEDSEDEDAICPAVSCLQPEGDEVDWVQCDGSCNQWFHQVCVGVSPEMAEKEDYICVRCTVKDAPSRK

CC(CN(C)C)CN1c2ccccc2CCc2ccccc21 (stereo unspecified)
inactive: outcome [1] | Potency [2] | Potency [3] | outcome [4] | outcome [5] | outcome [6] | Potency [7] | Potency [8] | outcome [9] | outcome [10] | outcome [11]

CC1=C(CC(=O)O)c2cc(F)ccc2/C1=C\c1ccc(S(C)(=O)=O)cc1
inactive: outcome [1] | Potency [2] | Potency [3] | outcome [4] | Potency [8] | outcome [9] | outcome [10] | outcome [11]

CCN(CC)CCOC(=O)C1(C2CCCCC2)CCCCC1
inactive: outcome [1] | Potency [2] | outcome [4] | outcome [5] | outcome [6] | Potency [7] | Potency [8] | outcome [9] | outcome [10] | outcome [11] | Potency [12] | Potency [13] | max response [14] -2.82%

CC(=O)OCC(=O)[C@@]1(O)CC[C@H]2[C@@H]3CCC4=CC(=O)CC[C@]4(C)[C@H]3C(=O)C[C@@]21C
inactive: outcome [1] | Potency [2] | Potency [3] | outcome [4] | Potency [15] | outcome [6] | Potency [8] | outcome [9] | outcome [10] | outcome [11]

O=C1N=C(O)CN1/N=C/c1ccc(-c2ccc([N+](=O)[O-])cc2)o1
inactive: outcome [1] | Potency [2] | Potency [3] | outcome [4] | outcome [5] | outcome [6] | Potency [8] | outcome [9] | outcome [10] | outcome [11] | Potency [12] | max response [14] 30.6%

Nc1ncnc2c1ncn2[C@@H]1O[C@H](CO)[C@@H](O)[C@H]1O
inactive: outcome [1] | Potency [2] | Potency [3] | outcome [4] | Potency [15] | outcome [5] | outcome [6] | Potency [8] | outcome [9] | outcome [10]

CNC(=O)Oc1ccc2c(c1)[C@]1(C)CCN(C)[C@@H]1N2C
inactive: outcome [1] | Potency [2] | Potency [3] | outcome [4] | outcome [5] | outcome [6] | Potency [8] | outcome [9] | outcome [10]

CN(C)CC[C@@H](c1ccc(Cl)cc1)c1ccccn1
inactive: outcome [1] | Potency [2] | Potency [3] | outcome [4] | outcome [5] | outcome [6] | Potency [8] | outcome [9]
